Assay outcomes (PubChem)
DT40 TDP1 CPT = DT40-hTDP1 cell growth loss with CPT; chicken DT40 Tdp1-/-;hTDP1 cells + 20 nM CPT, ATP luminescence, 48 h; Potency, µM (titrated, usually from 46.2 µM), inactives show top-dose activity change, negative = growth inhibition, hits mostly inhibitors; 420,000 tested, 12% active; further: on the % scale 0 is the no-effect control and ±100 the full control effect; nearly all actives have a fitted effect of over 55% in size
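Chicken DT40 Tdp1-/- cells complemented with human TDP1, 400 cells/well, exposed to compounds plus 20 nM camptothecin for at least 48 h at 37 C; viability read as ATP content by CellTiter-Glo luminescence.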
TDP1 cell noCPT = qHTS for Inhibitors of human tyrosyl-DNA phosphodiesterase 1 (TDP1): qHTS in cells in absence of CPT | DT40 Tdp1-/- hTDP1 cells, no CPT, ATP luminescence, 48 h | Potency, µM (titrated, usually from 46.2 µM), for inactives: at the highest dose activity change, negative = growth inhibition, most hits filed as inhibitors | 420,000 tested, 15% active | AID 686978, 2013; further: on the % scale 0 is the no-effect control and ±100 the full control effect; nearly all actives have a fitted effect of over 55% in size
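DT40 Tdp1-/-;hTDP1 cells, no CPT (DMSO vehicle only), 400 cells/well; compounds pin-transferred; ≥48 hr, 37 °C; CellTiter-Glo 30 min RT dark, luminescence read.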
HepG2 viability = counter-screen for TGF-b inhibitors: cytotoxicity in HepG2 cells. HepG2 CAGA-GFP viability, ATP luminescence, 18 h. Potency, µM (highest dose often 46.1 µM), for the others: top-dose activity change, negative = cytotoxicity, actives largely listed as cytotoxic. 410,000 tested, 0.76% active
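HepG2 CAGA-GFP cells (1000/well, DMEM with 1% FBS) received compound, then TGF-beta at 500 pg/mL final, and were incubated 18 hours at 37 degrees C. Viability was read by CellTiter-Glo luminescence. Media-only wells were set as complete cell-killing and DMSO as no toxicity.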
ATXN2 expr inh = inhibitors of ATXN2 expression; HEK-293 ATXN2-luciferase reporter, luminescence, 24 h; Potency, µM (top dose mostly 57 µM), without a hit: at the top dose activity change, negative = inhibition, actives largely listed as inhibitors; 360,000 tested, 0.72% active; AID 1745845; further: on the % scale 0 is the no-effect control and ±100 the full control effect; nearly all actives have a fitted effect of over 55% in size
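ATXN2-luciferase reporter cells (luciferase flanked by upstream and downstream ATXN2 gene portions) were treated 24 h at 37 °C with compounds at up to 57 uM. SteadyGlo luminescence gave expression; GF-AFC fluorescence gave viability.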
S2 tox = viability counter-screen for ATXN expression inhibitors; S2 cells (HEK-293 line with an ATXN2-luciferase reporter) viability, CellTiter-Fluor protease fluorescence, 24 h; Potency, µM (highest dose often 56.7 µM), usual class: cytotoxic; 400,000 tested, 0.49% active; AID 651635; further: nearly all actives have a fitted effect of over 40% in size
TGFb inhibitor = inhibitors of TGF-b signaling. HepG2 CAGA-GFP TGF-b/SMAD3 reporter, GFP fluorescence, 18 h; TGF-beta stimulated, 500 pg/mL final. Potency, µM (titrated, usually from 46.1 µM), inactives show top-dose activity, negative = inhibition, actives largely listed as inhibitors. 410,000 tested, 1.2% active. AID 588855; further: on the % scale 0 is the no-effect control and ±100 the full control effect; nearly all actives have a fitted effect of over 65% in size
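GFP signal (ex488/em500-530) from TGF-beta-stimulated HEPG2 CAGA-GFP cells, 500 pg/mL final, 18 h at 37 degrees C in DMEM plus 1% FBS, normalized to unstimulated and DMSO-stimulated controls.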
* marks the source's active call; other numbers are inactive results; i = inactive; ? = inconclusive; / = no result shown. Hits are enriched below; roughly 17% of the tested compounds scored in any of these assays. The call rests on the fitted dose curve; in most records, active means well fitted curve in the direction sought with a large enough effect; inconclusive means small, poorly fitted or top-dose-only effect, or another doubt; inactive means no such curve, though single readings can be large; an effect the other way counts as inactive or inconclusive. Potency means the concentration at half of the fitted maximal effect.

SMILES	DT40 TDP1 CPT	TDP1 cell noCPT	HepG2 viability	ATXN2 expr inh	S2 tox	TGFb inhibitor
Cc1sc2nc(COC(=O)c3ccc(N4CCCC(C)C4)c([N+](=O)[O-])c3)[nH]c(=O)c2c1C (stereo not given)	?	16.4µM*	8.6%	-13.3%	i	-7.1%
CN1C(=O)/C(=C2/C=Cc3ccccc3N2CCCS(=O)(=O)O)SC1=S	-0.8%	0.9%	-0.2%	12.5%	15.8µM*	1.8%
COc1ccc(C(=O)NCc2nc(C)c(C)s2)cc1OC1CCN(C(C)C)CC1	2.8%	1.0%	-13.8%	-5.5%	i	8.0%
COc1ccc(Cc2nc3ccc(C(=O)NCc4cc(Br)ccc4OC)cc3o2)cc1	?	-24.5%	-14.8%	/	/	0.1%
COc1cccc(C(C(=O)NC2CCCC2)N(C(=O)c2ccco2)c2ccc(-n3cnnn3)c(C)c2)c1OC (stereo not given)	?	2.91µM*	-2.0%	-3.4%	i	3.8%
Cn1ncc(Cl)c1C(=O)NC(=S)Nc1sc2c(c1C#N)CCCCC2	20.6µM*	?	-43.0%	23.4%	i	-0.7%
O=C(Nc1cc(S(=O)(=O)N2CCOCC2)ccc1N1CCOCC1)c1ccc([N+](=O)[O-])s1	11.6µM*	7.31µM*	-4.1%	-35.8%	i	?
Cc1cc(C)nc(N/N=C/C2=C(N3CCOCC3)C(=C\c3ccc(Cl)cc3)/CC2)n1	23.1µM*	16.4µM*	-22.0%	-6.9%	i	?
O=C(C1CCN(S(=O)(=O)c2cccnc2)CC1)N1CCN(c2ccc(Cl)cc2)CC1	5.17µM*	3.66µM*	-19.5%	/	i	?
CC(NC(=O)CN1C(=O)c2cccnc2Oc2ccc(Cl)cc21)c1ccccc1 (stereo not given)	?	?	-2.8%	/	/	-39.4%
O=C(c1ccco1)N1CCN(c2nc(C3CC3)nc3sc4c(c23)CCCC4)CC1	25.9µM*	?	-54.3%	-29.8%	i	?
CCN(CC)c1ccc(/C=N/Nc2ccc(C)cc2)c(O)c1	11.6µM*	11.6µM*	-5.7%	-16.3%	i	-10.2%
O=[N+]([O-])c1cnc(Nc2ccccc2)nc1Nc1ccccc1	22.3%	-1.3%	-13.4%	-1.0%	i	4.4%
Cc1ccc(CN2CCNC(=O)C2CC(=O)NCCCn2nnc3ccccc32)cc1 (stereo not given)	4.7%	3.9%	0.6%	/	i	-1.2%
OCC1(Cc2ccc(Cl)cc2)CCN(Cc2ccccc2F)CC1	?	?	-26.2%	-35.4%	i	-10.0%
CC(=O)Nc1ccc(OCC=C(Cl)Cl)cc1	?	-23.2%	9.8%	21.0%	i	0.1%
O=C(NCC1(c2ccccc2)CCCC1)C(=O)NCC1(c2ccccc2)CCCC1	-1.2%	-29.9%	1.7%	3.3%	i	5.7%
Cc1cc(-c2ccc3c(c2)COc2c4ccccc4nn2-3)on1	?	?	-24.0%	45.9%	i	-0.4%
COCCn1cc(C(=O)N2CCN(C)CC2)c2c3ccccc3n(C)c2c1=O	-4.4%	?	5.8%	-2.0%	i	-23.4%
O=S(=O)(c1ccc(OCC(O)CN2CCc3ccccc3C2)cc1)N1CCOCC1 (stereo not given)	?	-27.5%	-0.6%	-4.1%	i	-16.3%
COc1ccc(NC(=S)Nc2ccc(F)cc2)c(OC)c1	?	?	-6.1%	7.8%	i	-13.9%
NC(=O)C1CCN(C(=O)c2ccc(NS(=O)(=O)/C=C/c3ccccc3)cc2)CC1	-0.3%	-23.2%	-16.6%	/	i	3.9%
O=C(CSc1nc(Nc2ccccc2)nc(N2CCOCC2)n1)N1CCc2ccccc21	?	18.4µM*	-50.4%	-3.9%	i	21.4%
Cc1ccc(C)c(NC(=O)CN2C(=O)COc3ccc(Cl)cc32)c1	-16.4%	-5.9%	-12.7%	-4.8%	i	-19.1%
N#Cc1c(NC(=S)NC(=O)c2ccccc2)sc2c1CCCCC2	?	?	-44.1%	/	/	-11.1%
SMILES	DT40 TDP1 CPT	TDP1 cell noCPT	HepG2 viability	ATXN2 expr inh	S2 tox	TGFb inhibitor
COc1ccc(C(=O)Nc2ccc(C3=NNC(=O)CC3C)cc2NC(=O)c2ccc(OC)cc2)cc1 (stereo not given)	?	23.1µM*	-21.2%	?	?	-9.5%
CCC(C)NC(=O)[C@@H]1CCCN1C(=O)C1CCN(S(=O)(=O)c2ccc(C)cc2)CC1 (stereo not given in full)	-0.3%	10.1%	-0.4%	2.7%	i	0.3%
CCOC(=O)C[n+]1cccc(Br)c1	-7.4%	-2.7%	-2.8%	/	/	-5.5%
O=C(/C=C/c1ccccc1)NCCc1ccccc1	9.2µM*	11.6µM*	3.0%	34.4%	i	6.6%
O=C(COc1ccc(/C=C\[N+](=O)[O-])cc1)N1CCOCC1	?	?	-15.5%	/	i	9.6%
CC1=C(C(=O)NCc2ccccc2C)C2(CCCCC2)OC1=O	-23.9%	-15.8%	-11.7%	1.6%	i	-23.0%
O=C(CCC(=O)N1CC2CCCN2c2ccccc21)NCc1ccccc1F (stereo not given)	11.6µM*	18.4µM*	-19.0%	/	/	-2.2%
CCOc1ccc(C(=O)CCC(=O)N(CC)CC(=O)NCc2cccs2)cc1	-6.6%	?	-34.6%	0.5%	i	-12.1%
Oc1ccc(CN2CCN(c3ccccc3)CC2)c2cccnc12	5.17µM*	3.26µM*	-34.9%	?	i	?
COC(=O)c1cc2oc3ccccc3c2n1CC(=O)Nc1ccc(F)c(Cl)c1	-50.8%	-26.3%	-15.6%	/	/	/
Cc1cccc(Nc2nc(NCCCN3CCOCC3)nc(N)c2[N+](=O)[O-])c1	16.4µM*	14.6µM*	-21.4%	?	i	?
CN(C)CCCN(C(=O)c1ccco1)c1nc2ccc(Br)cc2s1	23.1µM*	23.1µM*	-71.6%	25.1µM*	?	0.0%
CCOc1ccc(NC(=O)CSc2oc(-c3ccc(C)cc3)nc2S(=O)(=O)c2ccc(C)cc2)cc1	7.31µM*	5.8µM*	1.8%	-10.2%	i	?
COc1cccc(OCC(=O)NC2CC(=O)N(c3cccc(OC)c3)C2)c1 (stereo not given)	-9.6%	-15.2%	-4.1%	/	/	-2.2%
O=C(NCc1ccco1)c1cc(-c2ccccc2)on1	-27.1%	?	-10.5%	9.0%	i	7.8%
O=C(NN=Cc1ccc(O)cc1O)c1ccccc1NS(=O)(=O)c1cccs1	?	20.6µM*	-18.2%	?	i	-2.2%
